Holding throughout (assay): NCI-60 one-dose screen, 48 h (100 = growth as untreated, 0 = no growth, -100 = all killed)
Holding throughout (conditions): 10 µM unless noted

Assay [1] relates to SR leukemia.
The subject of assay [2] is RPMI-8226 leukemia.
Assay [3] concerns OVCAR-8 ovarian.
In assay [4] the test system is OVCAR-5 ovarian.
For assay [5], the system named is OVCAR-4 ovarian.
For assay [6], the system named is SK-OV-3 ovarian.
Assay [7] concerns IGROV1 ovarian.
For assay [8], the system named is OVCAR-3 ovarian.
In assay [9] the test system is HS 578T breast.
The subject of assay [10] is NCI/ADR-RES ovarian.

Values joined by “and” are separate entries in the source; they are usually repeats but may differ in a detail not shown here. Identical values can stand only once. Compounds without any hit were thinned out: in the full panel of roughly 83,000, 20% have a hit.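 Values shown are percent growth following 48 h exposure of cells in 96-well plates to a single concentration of compound; below 10 was considered active.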 Active and inactive are the calls of the source.

On to `NC(N)=NC(N)=NCCCc1ccco1`, for which the growth is 110% (inactive) in assay [1]; 106% (inactive) in assay [2]; 96% (inactive) in assay [3]; 114% (inactive) in [4]; 104% (inactive) in assay [5]; 103% (inactive) in assay [6]. The growth in [7] was 99.8% (inactive); in assay [8], 102% (inactive); in assay [9] it was 109% (inactive); in assay [10], 103% (inactive).
As to `COc1ccc(/C=C/C(=O)c2cc3c(N)c(C(=O)Nc4ccccc4Cl)sc3nc2C)cc1`, the growth was 53.1% (inactive) in assay [1]; 53% (inactive) in assay [2]; 40.3% (inactive) in [3]; 79% (inactive) in [4]; -13% (active) in assay [5]; 58.5% (inactive) in assay [6]. Besides, the growth is 26.9% (inactive) in assay [7], 21.1% (inactive) in [8], 10.3% (inactive) in assay [9] and 42.9% (inactive) in assay [10].
Turning to `CC[C@H](C)[C@H](NC(=O)[C@@H](N)CCC(N)=O)C(=O)N[C@@H](Cc1ccc(O)cc1)C(=O)N[C@@H](CCCCN)C(=O)N[C@@H](CCCCN)C(=O)N[C@@H](Cc1ccc(O)cc1)C(=O)N[C@@H](CCCNC(=N)N)C(=O)N[C@H](C(=O)N[C@@H](Cc1c[nH]c2ccccc12)C(=O)N[C@@H](Cc1ccc(O)cc1)C(=O)N[C@@H](CCCNC(=N)N)C(=O)N[C@@H](CCCCN)C(=O)N[C@@H](C)C(=O)N[C@@H](Cc1c[nH]c2ccccc12)C(=O)N[C@@H](CCCCN)C(=O)N[C@H](C(=O)N[C@@H](CC(C)C)C(=O)NCC(=O)N[C@@H](CCCCN)C(=O)N[C@H](C(N)=O)C(C)C)C(C)C)[C@@H](C)O`, the growth is 37.8% (inactive) in assay [1]; 17.9% (inactive) in assay [2]; 13% (inactive) in assay [3]; 56.6% (inactive) in [4]; 73.5% (inactive) in assay [5]; 42.8% (inactive) in assay [6]. In addition, the growth in assay [7] is -33.4% (active); in assay [8], -1.52% (active); in assay [9], -13% (active); in assay [10] it was -2.5% (active).
On to `C=C(CN1CC=CCC1)[C@@H]1CC[C@]2(COC(C)=O)CC[C@]3(C)[C@H](CC[C@@H]4[C@@]5(C)CC[C@H](O)C(C)(C)[C@@H]5CC[C@]43C)[C@@H]12`, for which the growth in [1] is 90.4% (inactive); in assay [2], 84.2% (inactive); in [3] it was 96.1% (inactive); in assay [4], 132% (inactive); in [5] it was 92.2% (inactive); in assay [6], 115% (inactive). Moreover, the growth in [7] is 112% (inactive); in assay [8], 100% (inactive); in assay [9], 103% (inactive); in [10], 98.3% (inactive).
`COc1cc(C(=O)c2ccccc2C(=O)O)c(OC)c2c1CCCC2`: the growth in [1] is 67.3% (inactive) and 94.9% (inactive); in assay [2], 108% (inactive) and 93.7% (inactive); in assay [3], 104% (inactive) and 101% (inactive); in [4], 112% (inactive) and 106% (inactive); in [5], 99.3% (inactive) and 98.9% (inactive); in assay [6] it was 113% (inactive) and 106% (inactive). Moreover, the growth in [7] is 127% (inactive) and 105% (inactive); in assay [8], 93.3% (inactive) and 105% (inactive); in [9], 103% (inactive) and 112% (inactive); in [10], 103% (inactive) and 104% (inactive).
With `COc1cc(-c2nc3occn3c2-c2ccnc(NCCCNS(=O)(=O)c3ccc(O)cc3)n2)ccc1F`, the growth is 74.2% (inactive) in [1]; 97% (inactive) in [2]; 98.4% (inactive) in [3]; 138% (inactive) in [4]; 129% (inactive) in assay [5]; 82.4% (inactive) in assay [6]. Moreover, the growth in assay [7] was 97.8% (inactive); in assay [8], 117% (inactive); in assay [9], 93% (inactive); in assay [10] it was 104% (inactive).
In the case of `O=C(NNc1ccccc1)C1CCCN1` (stereo not given), the growth is 105% (inactive) in [1]; 78.7% (inactive) in assay [2]; 86.7% (inactive) in [3]; 69.7% (inactive) in [4]; 64.5% (inactive) in assay [5]; 80.6% (inactive) in [6]. Also, the growth in assay [7] is 75.1% (inactive); in assay [8], 88.8% (inactive); in assay [9], 93% (inactive); in [10], 84.1% (inactive).
As to `O=C1OCC2=C1C(c1cccc(C(F)(F)F)c1)c1cc3c(cc1N2CCO)OCCO3` (stereo not given), the growth in assay [1] was 13.3% (inactive); in assay [2] it was 22.2% (inactive); in [3] it was 11.4% (inactive); in [4], 45.9% (inactive); in assay [5] it was 66.3% (inactive); in assay [6], 16.1% (inactive). Besides, the growth in [7] was 38% (inactive); in assay [8], -4.23% (active); in [9], 27.8% (inactive); in assay [10] it was 22.2% (inactive).
As for `O=C1C(Nc2ccc(Cl)cc2)=C(I)C(=O)c2ncccc21`, the growth in assay [1] is 4.45% (active); in assay [2] it was -2.24% (active); in assay [3] it was -65.1% (active); in [4], 60.4% (inactive); in assay [5] it was -91.4% (active); in assay [6], 83.3% (inactive). Besides, the growth in assay [7] is -76.2% (active); in assay [8], -88.3% (active); in [9] it was 39.9% (inactive); in assay [10] it was -0.0242% (active).
On to `[2H]C([2H])([2H])Oc1cccc(/C=C/C(=O)/C=C(/C=C/c2cccc(OC([2H])([2H])[2H])c2OC([2H])([2H])[2H])OB(F)F)c1OC([2H])([2H])[2H]`, for which the growth in [1] is 23.3% (inactive); in assay [2], 46% (inactive); in assay [3] it was 20.6% (inactive); in [4] it was 106% (inactive); in assay [5] it was 71.5% (inactive); in assay [6], 105% (inactive). Also, the growth was 73.3% (inactive) in [7], 39.2% (inactive) in [8], 91.9% (inactive) in [9] and 50.6% (inactive) in assay [10].
With `CCCCCCCCCCCCCCCCCCOc1cccc(CC(=O)OCC[N+](CC)(CC)CC)c1`, the growth in assay [1] was 53% (inactive); in assay [2], 35.4% (inactive); in assay [3] it was 41.4% (inactive); in assay [4] it was 71.3% (inactive); in [5], 27.6% (inactive); in assay [6] it was 103% (inactive). In addition, the growth in [7] is 37.1% (inactive); in [8], 77.7% (inactive); in assay [9], 60.8% (inactive); in assay [10], 103% (inactive).
Turning to `Cc1nc(Nc2ncc(C(=O)Nc3c(C)cccc3Cl)s2)cc(N2CCN(CCO)CC2)n1`, the growth in [1] is 40.4% (inactive) and 14.7% (inactive); in assay [2] it was 92.8% (inactive) and 61.1% (inactive); in [3], 24.2% (inactive) and -24.8% (active); in assay [4], 23.7% (inactive) and 10.2% (inactive); in assay [5], 52.8% (inactive) and 44.8% (inactive); in [6] it was -7.55% (active) and -25.8% (active). In addition, the growth is -16.4% (active) and -37% (active) in assay [7]; 37.3% (inactive) and 20.4% (inactive) in assay [8]; -8.57% (active) in assay [9]; 45.8% (inactive) and 23.7% (inactive) in assay [10].

Source of the values: PubChem BioAssay (NCI).
